109 compounds from PubChem BioAssay AID764 (NMMLSC, 2007) can be followed below.

Screen size: about 190,000 compounds; about 220 (0.12%) were called active. Another 2% or so got no clear call; they are omitted. The sample holds actives, similar compounds and a random draw of the others, so the mix is not that of the screen. A number with no mark means an inactive call.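 The calls were made as follows: active = GTP binding at least 20 percentage points away from the 100% baseline, in either direction, so actives lie on both sides; inconclusive = Compound likely fluorescent itself, or too few beads counted; inactive = the rest.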

This experiment deals with Ras-related C3 botulinum toxin substrate 1 (Homo sapiens) (UniProt P63000). In words: GTP binding modulators of activated mutant Rac1, primary screen, biochemical, bead-based flow cytometry, multiplex, fluorescent GTP (AID 764). The settings on record: GST-Rac1 activated beads, at 10 µM, actives lie on both sides, 100% means binding = to untreated wells.
`Cc1[nH]c2ccccc2c1/C=C(/C#N)C(=O)NC(C)C`: the percent activity (GTP binding) was 95%.
The figure for `Cc1cc(C(=O)NNC(=O)c2cccc(S(=O)(=O)N3CCOCC3)c2)c2ccccc2n1` is 93%; for `Cc1cc(C)c(C#N)c(N2CCC(C(N)=O)CC2)n1` it is 98%.
The figure for `CCOc1cc(/C=N/NC(=O)c2ccc(CSc3nncn3C)cc2)ccc1OCC(=O)N1CCOCC1` is 93%; for `COc1ccc(NS(=O)(=O)c2cc(NC(=O)C3CCCCC3)ccc2N2CCOCC2)cc1` it is 96%; for `COc1ccc(/C=C/C(=O)c2ccc(OC)cc2O)cc1` it is 96%.
Next, `COc1ccc(/C=C/CN2CCCC(C(=O)c3cc(F)ccc3F)C2)cc1` (centres undefined): 96%; `COc1cccc(Cn2cnc3c([N+](=O)[O-])c(C)c(C)cc32)c1`: 96%.
As to `Cc1nc2cc(NCc3cccs3)ccc2n1C`, the percent activity (GTP binding) was 97%.
Next, `COc1ccc(NC(=O)/C(C#N)=C\c2cc(OC)c(OCc3ccc(C(=O)O)cc3)cc2Br)cc1`: 89%.
`Cn1cc(CN2CCCCC2c2ccccn2)c(-c2ccc3c(c2)OCCO3)n1` (centres undefined): the percent activity (GTP binding) was 97%.
As to `Cc1ccc(O)c(NC(=S)NC(=O)COc2ccc(Br)cc2)c1`, the percent activity (GTP binding) is 92%.
The figure for `Cc1ccc(Nc2c(F)c(F)c(F)c(F)c2C(=O)O)c(C)c1` is 139% [activator] (active); for `Cn1cc(CN2CCCC(CO)C2)c(-c2ccc(Oc3ccccc3)cc2)n1` (centres undefined) it is 94%.
On to `COc1ccccc1NC(=O)c1c(Br)cnn1C`, for which the percent activity (GTP binding) was 95%.
The figure for `COc1cc(/C=C/C(=O)OCC(=O)NC(=O)NCc2ccccc2)ccc1OCC#N` is 90%; for `Cc1csc(NC(=O)Nc2ccccc2[N+](=O)[O-])n1` it is 97%; for `O=C(c1ccc(F)cc1)n1cc(C(=S)N2CCOCC2)c2ccccc21` it is 98%.
As to `O=C(Nc1ccc2c(c1)C(=O)OC2)Nc1cccc2ccccc12`, the percent activity (GTP binding) was 96%.
Turning to `O=C(CN1CCSCC1)N/N=C/c1ccc(Cl)cc1`, the percent activity (GTP binding) is 95%.
As to `O=C(O)CCN(Cc1ccccc1)S(=O)(=O)c1c(Cl)cccc1Cl`, the percent activity (GTP binding) is 95%.
The figure for `CCOc1ccc(C(CC(=O)O)n2cnnn2)cc1OC` (centres undefined) is 91%; for `COc1cccc(/C=C2\SC(=N)N(c3ccc(F)cc3)C2=O)c1` it is 93%; for `Cn1c(N)c(C(=O)COC(=O)c2cnc(Cl)c(Cl)c2)c(=O)n(C)c1=O` it is 93%.
Turning to `Cc1ccc(CN2CCN(Cc3cccc(C)n3)CC2CCO)cc1` (centres undefined), the percent activity (GTP binding) is 94%.
The figure for `CN(C)c1ccc2c(=O)[nH][nH]c(=O)c2c1` is 99%; for `Cc1cccc(NC(=O)Nc2ccc3c(c2)OCO3)n1` it is 97%; for `O=C(c1ccncc1)N1CCN(c2ccc3ccccc3n2)CC1` it is 98%.
Turning to `COc1cccc(CNn2cn[nH]c2=S)c1OCc1ccccc1`, the percent activity (GTP binding) was 95%.
The figure for `CCC(=O)N1CCC(C(N)=O)(N2CCCCC2)CC1` is 96%.
The figure for `O=C(O)/C=C/c1cn(-c2ccccc2)nc1-c1cccs1` is 89%.
As for `S=C(Nc1ccc(Br)cc1Cl)N1CCC2(CC1)OCCO2`, the percent activity (GTP binding) was 98%.
Next, `COc1ccc(C2=NN(c3ccccc3)C(c3cccs3)C2)cc1` (centres undefined): 94%.
With `O=C(NCCOc1ccccc1F)Nc1ccc(Br)cc1`, the percent activity (GTP binding) was 93%.
Next, `Cc1ccc(CC2CC(=O)N(c3nc(C)cc(C)n3)C2=O)cc1` (centres undefined): 97%.
The figure for `COc1cccc(CC(=O)N2CCCC(CCC(=O)N3CCN(c4ccccn4)CC3)C2)c1` (centres undefined) is 96%; for `O=C1N/C(=C/c2cccs2)C(=O)N1Cc1ccc(F)cc1` it is 97%; for `CCn1c(SCC(=O)Nc2nccs2)nnc1-c1ccco1` it is 95%.
Turning to `COc1cccc(OC)c1C(=O)NC(=S)Nc1ccc(N2CCOCC2)c(Cl)c1`, the percent activity (GTP binding) is 95%.
For `CCS(=O)(=O)c1ccc(O)c(NC(=O)COc2ccc(Cl)cc2)c1`, the percent activity (GTP binding) was 95%.
Next, `CC(C)Oc1ccccc1C(=O)NC(CO)C(=O)O` (centres undefined): 96%; `Cc1ccc(CN(Cc2cccnc2)C(=S)Nc2cc(Cl)ccc2C)cc1`: 95%; `COc1cc(/C=C/C2=CC(C)(C)NC(=S)N2)cc(OC)c1OC`: 94%.
As for `CN(C)S(=O)(=O)c1ccc2oc(SCC(=O)Nc3ccccc3F)nc2c1`, the percent activity (GTP binding) was 95%.
Next, `Cc1ccc(NC(=S)NC(=O)c2ccc(-c3ccccc3)cc2)c(C)c1`: 92%; `CCOC(=O)C(=Cc1ccccc1OC)C(=O)OCC`: 89%; `CC1(C)OC(=O)C(=CSc2ccc(C(C)(C)C)cc2)C(=O)O1`: 96%.
Next, `C=CCN(CC=C)S(=O)(=O)c1ccc(C(=O)Nc2sc3c(c2C(N)=O)CCCCC3)cc1`: 100%; `CCN(C(=O)Cc1nc(N)n[nH]1)C1(C(=O)Nc2ccccc2)CCCCC1`: 97%; `NC(=O)C1CCN(C(=O)COc2cccc3cccnc23)CC1`: 95%.
On to `CSc1nsc(SC)c1NC(=O)OC1CCCCC1`, for which the percent activity (GTP binding) is 33% (active).
The figure for `C/C(N)=C(/C#N)C(=O)COC(=O)C1CCN(C(=O)c2ccc(Cl)cc2)CC1` is 97%.
The figure for `COc1cccc(CNC(=O)CCC2CCCN(C(=O)c3ccoc3C)C2)c1` (centres undefined) is 95%.
The figure for `COc1ccc(N2C(=O)CC(Nc3ccc(F)cc3)C2=O)c([N+](=O)[O-])c1` (centres undefined) is 93%; for `COc1ccc(C2=NN(C(=O)CCC(=O)O)C(c3cccs3)C2)cc1OC` (centres undefined) it is 96%.
`CCOc1cc(NC(=S)NCCCN(C)C)c(OCC)cc1NC(=O)C1CC1`: the percent activity (GTP binding) is 95%.
Next, `CCN(CC)S(=O)(=O)c1ccc(N2CCOCC2)c(NC(=O)C2COc3ccccc3O2)c1` (centres undefined): 97%; `Cc1cc(C(=O)Cn2cnc3cc([N+](=O)[O-])ccc3c2=O)c(C)n1CC1CCCO1` (centres undefined): 90%; `CCN(CCn1cccn1)C(=O)CC1C(=O)NCCN1Cc1cccc(OC)c1OC` (centres undefined): 93%.
Turning to `Cc1cccc(C)c1NC(=O)C1CCCN1C(=O)OC(C)(C)C` (centres undefined), the percent activity (GTP binding) was 97%.
Next, `CCOP(=O)(OCC)C(Nc1ccc([N+](=O)[O-])cc1)c1ccc(Cl)cc1` (centres undefined): 92%; `CCCN(CC(=O)Nc1ccccc1C)C(=O)c1cc(=O)[nH]c2ccccc12`: 95%; `CCNC(=O)c1ccc(OCC(=O)Nc2ccc(F)cc2)c(OC)c1`: 94%.
Take `O=C(O)c1ccc(/C=N/NC(=S)NCc2ccccc2)cc1`: the percent activity (GTP binding) is 94%.
Next, `O=C(CSc1ccc(-c2ccco2)nn1)NCc1ccc2c(c1)OCO2`: 96%; `CCOc1ccc(CN2CCN(Cc3ccc(C)o3)CC2CCO)cc1` (centres undefined): 96%.
On to `CCn1c(CNC(=O)c2ccco2)nnc1SCC(=O)Nc1cccc(F)c1`, for which the percent activity (GTP binding) is 98%.
Next, `COC(=O)CN1C(=O)N/C(=C/c2ccc(OC)c(C)c2OC)C1=O`: 96%; `CCc1cccc(OC2OC(CO)C(O)C(O)C2NC(C)=O)c1` (centres undefined): 97%.
As to `CC(C)N(Cc1nc(-c2ccc3c(c2)OCO3)no1)CC1CCC(=O)N1` (centres undefined), the percent activity (GTP binding) is 98%.
The figure for `CC(=O)c1ccc(NC(=S)N(Cc2ccccc2)C(C)C2CC2)cc1` (centres undefined) is 93%; for `COc1ccc(/C=C/C(=O)c2cc(Br)ccc(=O)c2O)cc1` it is 78% (active).
Next, `CCOC(=O)/C(=N\Nc1ccccc1[N+](=O)[O-])c1csc(Nc2ccccc2)n1`: 91%; `COc1ccc(C(=O)COC(=O)c2nn(C)c(=O)c3ccccc23)c(OC)c1`: 92%; `CCOC(=O)CNc1nc(Cl)nc(Nc2ccccc2)n1`: 96%.
For `Cc1cc(C)nc(Nc2ncn[nH]2)n1`, the percent activity (GTP binding) is 96%.
In the case of `Cc1ccc(C(=O)CS(C)(=O)=O)cc1`, the percent activity (GTP binding) is 99%.
The figure for `CCOC(=O)C1CCN(S(=O)(=O)c2cc(F)ccc2OC)CC1` is 96%; for `CCOc1ccc(CCN2C(=O)c3cccnc3C2=O)cc1OCC` it is 97%; for `CCN(CC)CCNC(=O)c1ccc(NC(=O)c2c(F)cccc2Cl)cc1` it is 99%.
Turning to `CC(C)(C)C(=O)CSc1nc2ccccc2o1`, the percent activity (GTP binding) was 96%.
The figure for `CNC(=O)COc1ccc(S(=O)(=O)Nc2ccccc2)cc1` is 98%; for `CCOC(=O)C1CCN(C(=O)C2(NC(=O)Nc3cccc(F)c3)CCCCC2)CC1` it is 97%; for `CC(=O)c1c(-c2ccccc2)c2ccccc2[nH]c1=O` it is 96%.
Consider `O=C(Cc1ccc(Cl)cc1)NCc1nc(-c2ccccc2)no1`, for which the percent activity (GTP binding) was 91%.
The figure for `CCN(CC)P(=O)(Nc1ccc(SC(F)F)cc1)c1ccc(N(C)C)cc1NC(=O)c1ccco1` (centres undefined) is 92%.
Turning to `COc1c(F)c(F)c(C(=O)O)c(Nc2ccccc2C)c1F`, the percent activity (GTP binding) is 97%.
Turning to `Cc1ccc(-n2cc(CN(C)Cc3nccn3C)c(-c3cccc(C)c3)n2)cc1`, the percent activity (GTP binding) is 97%.
Next, `O=C(/C=C\c1cn(-c2ccccc2)nc1-c1cccs1)N1CCOCC1`: 103%; `Cc1cc(C(=O)CC#N)c(C)n1-c1c(C)n(C)n(-c2ccccc2)c1=O`: 96%.
Next, `CN1C=CC=C/C1=C1\SC(=S)N(Cc2ccccc2)C1=O`: 97%; `CC[n+]1c(C)n(-c2ccccc2)c2ccc(NC(C)=O)cc21`: 96%.
The figure for `Cc1noc(C)c1/C=N/Nc1ccc2ccccc2n1` is 97%; for `COC(=O)C1=C(C)N(C)C(=O)NC1c1ccc([N+](=O)[O-])o1` (centres undefined) it is 93%.
In the case of `CCOC(=O)c1c(C)[nH]c(C2=NNC(=NC(C)COC)SC2)c1C` (centres undefined), the percent activity (GTP binding) was 97%.
Turning to `COCCN(CCOC)S(=O)(=O)c1ccc(C(=O)Nc2nc3c(s2)CCc2ccccc2-3)cc1`, the percent activity (GTP binding) is 100%.
With `O=C1c2ccccc2C(=O)N1CCC(O)C[N+](=O)[O-]` (centres undefined), the percent activity (GTP binding) was 98%.
For the compound `O=C(CCNC(=O)Cn1ccc2ccccc2c1=O)NCCC1=CCCCC1`, the percent activity (GTP binding) was 101%.
As to `NS(=O)(=O)c1ccc(NC(=O)COC(=O)CCc2c[nH]c3ccccc23)cc1`, the percent activity (GTP binding) is 99%.
The figure for `COc1ccc(CCNC(=O)CN(c2ccccc2)S(C)(=O)=O)cc1` is 97%; for `N=C1C(c2nc3ccccc3s2)=C(O)CN1NC(=O)c1ccc([N+](=O)[O-])cc1` it is 84%.
The figure for `COC(=O)C(NS(=O)(=O)c1ccc(F)cc1)c1ccccc1` (centres undefined) is 96%; for `Cc1c(Br)c([N+](=O)[O-])nn1CC(=O)N1CCN(Cc2ccccc2)CC1` it is 98%; for `O=C1CC(=O)Nc2cc(S(=O)(=O)N3CCN(c4cccc(C(F)(F)F)c4)CC3)ccc2N1` it is 93%.
Next, `Cc1ccc(SC(CC(=O)c2ccc(C(C)(C)C)cc2)C(=O)O)cc1` (centres undefined): 74% (active); `O=C(NC(=S)Nc1ccc(S(=O)(=O)Nc2ncccn2)cc1)c1cccc(Br)c1`: 92%.
Consider `CSc1ncnc2sc(C)c(C)c12`, for which the percent activity (GTP binding) was 93%.
Next, `CCc1ccc(-n2c(SCc3cc(=O)n4cc(Br)ccc4n3)nc3[nH]ncc3c2=O)cc1`: 94%; `COC(=O)NNC1=CC(=O)CC(C)(C)C1`: 97%.
